Measurements published in publication PMC4552634, “A New Set of Chemical Starting Points with Plasmodium falciparum Transmission-Blocking Potential for Antimalarial Drug Discovery” (PLoS ONE, 2015).
The campaign covered roughly 13,000 compounds. About 3,200 (25%) showed an effect of 50% or more. The list shows a part of the results.

Test system: P. falciparum stage V gametocytes
Set-up: BacTiter-Glo ATP luminescence viability of purified stage V gametocytes in 384-well plates, per cent inhibition versus DMSO
Conditions: 48 h, 5 µM; inhibitor

Structure (SMILES)	% Inhibition [%]
CC(=O)N(C)/N=C/[C@H](CCc1ccccc1)NC(=O)[C@H](CC(C)C)NC(=O)c1cccc(OCCN2CCOCC2)c1 [TCMDC-135821]	14.53
COc1cc(C(=O)NC2CCN(Cc3ccccc3)CC2)ccc1-c1nc2c(Cl)cc(C(F)(F)F)cc2[nH]1 [TCMDC-140085]	-15.98
COc1ccc(NS(=O)(=O)c2ccc(C(=O)Nc3ccc(OC(F)(F)F)cc3)cc2)cc1N1CCN(CC2CC2)CC1 [TCMDC-136298]	-1.186
COc1ccc2nc(SC(C)C(=O)c3c[nH]c4ccccc34)[nH]c2c1 (stereo not drawn) [TCMDC-125034]	61.61
Cc1ccc(F)c(CN2CCC(N3CC(c4ccccc4)(c4ccccc4)OC3=O)CC2)c1Cl [TCMDC-136067]	-42.69
Nc1oc2c(CN3CCCCCC3)c(O)ccc2c(=O)c1-c1nc2ccccc2s1 [TCMDC-124554]	-27.76
Cc1cccc2[nH]c(-c3ccc(-c4cccc(NC(=O)Cc5cnc[nH]5)c4)cc3)nc12 [TCMDC-136942]	73.44
CCN(CC)S(=O)(=O)c1ccc(C(C)NC(=O)c2ccccc2COc2ccccc2)cc1 (stereo not drawn) [TCMDC-125332]	39.64
c1ccc(CNCc2cccc(-c3cccc(-c4nc5ccccc5[nH]4)c3)c2)cc1 [TCMDC-132698]	-20.89
CCCC(C)NC(=O)[C@H]1CNCCN1C(=O)CCCc1ccccc1 (stereo partly drawn) [TCMDC-141270]	1.864
COCCn1c(-c2cccc(Cl)c2)nn(-c2ccc([N+](=O)[O-])cc2C#N)c1=S [TCMDC-134719]	95.24
CN1CCC[C@H]1COc1ccc(CN2CC[C@H](NC(=O)c3ccc(Cl)c(Cl)c3)C2)c2ccccc12 [TCMDC-140270]	22.59
Oc1c(C(Nc2nc3ccccc3s2)c2ccc(OC(F)F)cc2)ccc2cccnc12 (stereo not drawn) [TCMDC-124379]	115.4
COc1ccc(NS(=O)(=O)c2ccccc2Br)cc1N1CCN(C)CC1 [TCMDC-139092]	-23.57
COc1ccc(NC(=O)[C@H](CC(C)C)Nc2ccnc(NCCc3ccc(F)cc3)n2)cc1 [TCMDC-134826]	23.86
CN(C)c1cccc2c1nc(-c1ccco1)n2CCNCc1ccccc1 [TCMDC-133484]	72.16
Fc1cccc(Nc2nc(NCc3ccc(OCc4ccccc4)cc3)nc(Nc3cccc(F)c3)n2)c1 [TCMDC-135137]	60.27
COc1ccc(CCNCc2ccc3c(C)cc(N)nc3c2)cc1 [TCMDC-138096]	41.14
CCN(CC)CCCSc1ccc(-c2ccc(SCCCN(CC)CC)cc2)cc1 [TCMDC-131824]	99.62
COc1ccc(-c2ccc(NC(=O)c3ccc(C#N)cc3)c(F)c2)cc1CN(C)CCN(C)C [TCMDC-133366]	57.41
Cc1cc(N2CCCC2)nc(Nc2ccc(NC(=O)c3ccccc3C)cc2)n1 [TCMDC-124711]	-8.542

Structure (SMILES)	% Inhibition [%]
COc1ccc(-c2nc3c4cc(I)ccc4c4ccccc4c3[nH]2)cc1 [TCMDC-124198]	-15.52
Cc1cccc(NC(=O)N(Cc2cc3cc(C)cc(C)c3[nH]c2=O)C2CC2)c1 [TCMDC-123651]	4.214
OCC1CCN(Cc2ccc(-c3ccc(-c4nc5ccccc5[nH]4)cc3)cc2)CC1 [TCMDC-133927]	-51.35
CC(Cc1ccc(OCCOc2ccccc2)cc1)NCC(O)c1cccc(Cl)c1 (stereo not drawn) [TCMDC-138939]	12.28
CC(=NNC(=S)NCCc1ccccc1)c1ccccn1 [TCMDC-124270]	79.29
COc1cc(NC(=O)CCCN2CCN(c3cccc(Cl)c3Cl)CC2)ccc1N1CCN(C(C)C)CC1 [TCMDC-136697]	87.5
Cc1ccccc1C1CCN(C2CCC(NC(=O)/C=C/c3ccc(C(F)(F)F)cc3)CC2)CC1 (stereo not drawn) [TCMDC-133511]	-86.18
Cc1cnn(-c2cccc(C(=O)NC3CCC(CCN4CCc5ccc(C#N)cc5CC4)CC3)c2)c1 (stereo not drawn) [TCMDC-139818]	-20.34
Cc1cc(N/N=C/c2ccccc2[N+](=O)[O-])c2cccc(C)c2n1 [TCMDC-142073]	-15.7
CCOc1ccc(-c2noc(-c3c[nH]c4ccccc4c3=O)n2)cc1 [TCMDC-125156]	27.36
O=C(/C=C/c1ccc(Cl)c(Cl)c1)NCCCCCN1CC[C@H](NC(=O)c2ccc3c(c2)OCO3)C1 [TCMDC-139563]	17.23
COc1ccc2nccc([C@@H](O)CN3CCC(NC(=O)/C=C/c4cc(F)cc(Br)c4)CC3)c2c1 [TCMDC-141031]	-7.765
COc1ccc2nccc([C@@H](O)CN3CCC(NCCOc4ccc(F)cc4Cl)CC3)c2c1 [TCMDC-140660]	20.67
Cc1cccc2nc(-c3ccc(-c4cccc(NC(=O)CN5CCN(C)CC5)c4)s3)[nH]c12 [TCMDC-136988]	20.22
COc1ccc(-c2cccc(CNC3CCN(CC4Cn5c(=O)ccc6ccc(F)c4c65)CC3)c2)cc1 (stereo not drawn) [TCMDC-134414]	-11.45
COc1cc2nc(NCCc3ccccc3)nc(NCCCc3ccccc3)c2cc1OC [TCMDC-135301]	108
CCCN1CCN(Cc2ccc(C(=O)Nc3ccc(Cl)cc3)cc2)CC1 [TCMDC-136387]	3.347
CN(c1ccc(NC(=O)Nc2cc(C(F)(F)F)ccc2F)cc1)c1ccnc(NCCN2CCOCC2)n1 [TCMDC-141590]	51.14
c1cc(-c2ccc(CN3CCCC3)cc2)cc(-c2nc3ccccc3[nH]2)c1 [TCMDC-133794]	34.22
O=C(OCC1CCN(Cc2ccccc2)C1)c1ccc(Cl)cc1 (stereo not drawn) [TCMDC-138995]	-9.252
CC1(C)N=C(N)N=C(N)N1OCCCc1ccccc1 [TCMDC-131689]	3.846

Structure (SMILES)	% Inhibition [%]
CCCNCc1ccc(-c2ccc(CN(CCOC)C(=O)CCC(=O)c3ccc(OC)c(F)c3)cc2)nc1 [TCMDC-141537]	97.99
CN1CCC(NCc2ccc(-c3cccc(S(=O)(=O)NCCc4ccccn4)c3)cc2)CC1 [TCMDC-132239]	62.99
O=C(Nc1ccc(-c2oc(C(=O)NCCc3cccc(Cl)c3)cc2-c2ccncc2)cc1)Nc1cccc(Cl)c1 [TCMDC-135809]	-31.28
Cc1nc(C)c(CC(=O)Nc2cccc(-c3cccc(-c4nc5c(C)cccc5[nH]4)c3)c2)s1 [TCMDC-136997]	6.613
NS(=O)(=O)c1cccc(-c2ccc3ncc(N4CCOCC4)nc3c2)c1 [TCMDC-134052]	73.87
CCOC(=O)c1[nH]c2cc(Cl)cc(Cl)c2c1/C=C/C(=O)Nc1ccc(-c2cnc(NC(C)=O)[nH]2)cc1 [TCMDC-137161]	-8.366
CC(=O)Nc1ccc(CN(Cc2ccc(F)cc2)Cc2ccc3c(c2)OCO3)cc1 [TCMDC-140255]	12.12
O=C(/C=C/c1ccc(Cl)c(Cl)c1)NCCCCCCN1CCCN(C(=O)Nc2cc(Cl)cc(Cl)c2)CC1 [TCMDC-135936]	-15.47
CC(C)COc1ccc(Cl)cc1Cc1nc(-c2nc3ccc(CN(C)C)cc3[nH]2)co1 [TCMDC-136809]	-8.138
CCN(CCNc1nc(NCCc2cnc[nH]2)nc(N(CCC#N)Cc2ccccc2)n1)c1cccc(C)c1 [TCMDC-139258]	-10.46
CCN(CC)CCNc1cc(C)nc(/N=C(\N)Nc2ccc(Cl)cc2)n1 [TCMDC-137477]	81.2
Fc1ccccc1-c1cc(Nc2ccncc2)nc(-c2cccnc2)n1 [TCMDC-125415]	17.65
CC(=O)Nc1ccc(CN2CCC(NC(=O)c3ccc(-c4cccc(OC(C)C)c4)s3)CC2)cc1 [TCMDC-134335]	1.059
COc1ccc2nccc([C@@H](O)CN3CCC(NC(=O)C(c4ccsc4)N4CCN(c5ccccc5OC)CC4)CC3)c2c1 (stereo partly drawn) [TCMDC-140994]	-19.96
Cc1cc(N(C)C)nc(Nc2ccc(NC(=O)CCc3ccccc3)cc2)n1 [TCMDC-124721]	2.562
Cc1ccc(NC(=O)c2cnc(N3CCN(c4ccncc4)CC3)c(Cl)c2)cc1 [TCMDC-134603]	7.543
CC(Cc1ccc(NC(=O)[C@H](C)NCCc2cccc(Cl)c2)cc1)NCCc1cccc(Cl)c1 (stereo partly drawn) [TCMDC-139830]	21.29
O=C(Nc1ccc(OC2CCN(CC3CC3)CC2)c(Cl)c1)c1ccc2ncccc2c1 [TCMDC-134273]	41.88
CN(C)C=Nc1ccc(OCCCCCCOc2ccc(N=CN(C)C)cc2)cc1 [TCMDC-137575]	-11.04
CC(C)c1ccc(CN(C)CCCCNC(=O)c2ccc(NC(=O)c3ccc(Cl)cc3)cc2)cc1 [TCMDC-138505]	20.72
O=C(COc1cccc([N+](=O)[O-])c1)Nc1ccc(-c2nc3ccccc3[nH]2)cc1 [TCMDC-123683]	43.84
